GPR151 ag: activates the human receptor GPR151 | Q8TDV0 | PathHunter beta-arrestin GPR151 cells, luminescence | activation, % at 11.2 µM | 1% of 650,000 active | AID 1508602; in the data active = activation above about 4.9%;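 note: 0% = median of compound wells and 100% = cells with positive control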
FBW7 act: human FBW7 E3 ligase activation, primary screen | Q969H0 | AlphaScreen FBW7–phospho-cyclin E peptide binding, activator screen | normalized activity (activation), % at 26.1 µM | 0.13% of 650,000 active; in the data active = normalized activity above about 1.9%;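 note: purified mutant Fbw7 with reduced substrate affinity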
TEAD-YAP block: TEAD-YAP interaction inhibition; HEK-TIYL cells, TEAD-Gal4/YAP UAS-luciferase luminescence; inhibition, % at 9.12 µM; 1.4% of 640,000 active; in the data active = inhibition above about 32%;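 note: 0% = median of test compound wells and 100% = reference inhibitor wells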
MITF primary: inhibitors of human MITF. inhibition, % at 2.6 µM. AID 1259374. O75030. AlphaScreen MITF homodimerization, bead proximity signal. 0.91% of 650,000 active; in the data active = inhibition above about 50%;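 note: 0% = vehicle wells with protein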
Target sequence (O75030 whole entry, looked up): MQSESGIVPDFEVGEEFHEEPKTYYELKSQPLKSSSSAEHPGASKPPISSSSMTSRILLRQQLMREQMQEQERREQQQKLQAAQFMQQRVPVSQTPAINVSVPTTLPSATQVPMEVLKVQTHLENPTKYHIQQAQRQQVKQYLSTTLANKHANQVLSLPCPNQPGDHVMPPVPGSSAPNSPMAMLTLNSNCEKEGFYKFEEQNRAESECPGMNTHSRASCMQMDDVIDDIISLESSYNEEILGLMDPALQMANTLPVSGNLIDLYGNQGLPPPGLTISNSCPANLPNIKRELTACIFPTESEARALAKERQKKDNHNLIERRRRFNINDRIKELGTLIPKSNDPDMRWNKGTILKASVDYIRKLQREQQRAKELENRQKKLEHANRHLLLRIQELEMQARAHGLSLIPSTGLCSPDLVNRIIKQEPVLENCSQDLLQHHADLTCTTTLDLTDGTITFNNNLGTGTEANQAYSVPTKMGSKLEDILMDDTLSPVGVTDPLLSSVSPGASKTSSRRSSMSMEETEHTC
MITF confirm: confirmation of human MITF inhibitors. shares compounds with MITF primary. AlphaScreen MITF homodimerization, biotin/His-MITF beads. inhibition, % at 2.6 µM. 16% of 4,700 active;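 active = inhibition above a cutoff derived from the DMSO control wells, cut at about 28% in these data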;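 note: 0% = MITF dimer wells with DMSO only; inhibitors lower the bead chemiluminescence by keeping MITF from dimerizing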
AS interf ctr: counter-screen: compounds optically interfering with AlphaScreen. shares compounds with MITF primary. LysRS AlphaScreen counterscreen, signal interference, triplicate. inhibition, % at 2.6 µM. 7.6% of 4,700 active. AID 1259376;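 active = inhibition above a cutoff derived from the DMSO control wells, cut at about 30% in these data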
* = called active by the depositor; · = no result given. In the library only some 3.5% were active in any assay of this set; here they are far more common.

SMILES	GPR151 ag	FBW7 act	TEAD-YAP block	MITF primary	MITF confirm	AS interf ctr
Cc1ccccc1CN1CCN(Cc2ccccc2C(F)(F)F)CC1	-1	0	0	80*	-2	13
Cc1ccccc1OCC(=O)Nc1ccc(Cl)cc1	-1	0	-42	10	·	·
Cc1ccc(C2(O)CC3CCC(C2)N3c2cc(C)nc(N)n2)cc1 (stereo not drawn)	-1	0	8	-19	·	·
NC(=O)c1cccc(Nc2nccc(-c3cccc(Nc4ccccc4)c3)n2)c1	0	1	11	12	·	·
COCc1cc(C)nc2sc3c(=O)n(-c4ccc(C)cc4C)nnc3c12	1	0	5	16	·	·
COC(=O)C1=C(C(=O)OC)SC(=C2C(=S)C(C)(C)N(C(=O)c3ccccc3)c3ccc(C)cc32)S1	1	0	-6	-3	·	·
O=S(=O)(c1ccc(Cl)cc1)N1CCN(Cc2cccc(Br)c2)CC1	1	0	6	51*	11	8
COc1ccc(CN2CCN(Cc3cccnc3)CC2)cc1	2	0	-14	74*	24	13
CCOC(=O)CN1CCC(Cn2cnc3ccccc32)CC1	0	0	17	79*	7	17
CCCNC(=O)c1cccc(-c2ccc(C(N)=O)cc2)n1	-1	1	5	5	·	·
CCCNC(=O)c1ccnc(N2CCN(c3ccccn3)CC2)c1	0	1	-5	9	·	·
Cc1ccnc(Nc2nc(-c3cccs3)cs2)c1	-1	0	-30	26	·	·
COCCNCCCOc1ccc(C(C)(C)c2ccccc2)cc1	-1	0	10	85*	2	7
CCN1C(=O)/C(=C/c2c(N3CCN(C)CC3)nc3ccc(C)cn3c2=O)SC1=S	2	0	-4	5	·	·
Clc1ccc(/C=N/Nc2nncc3ccccc23)cc1Cl	1	0	-28	17	·	·
COc1ccc(-c2c(C)oc3cc(OCC(N)=O)ccc3c2=O)cc1OC	-1	0	4	61*	0	7
Cc1ccc(NC(=O)C2CCN(S(=O)(=O)c3cccc4cccnc34)CC2)cc1C	2	0	18	-6	·	·
Cc1nc(SCC(=O)Nc2cccc(C(F)(F)F)c2)c2c3c(sc2n1)CCC3	-1	0	-9	74*	5	13
OCc1ccccc1Nc1cc(NCCc2ccc(F)cc2)ncc1C(F)(F)F	1	0	-4	-8	·	·
CC(C)(C)CC(C)(C)NC(=O)c1cccc([N+](=O)[O-])c1	-2	1	2	70*	2	10
O=C1C(c2ccc(F)cc2)N(C2CCCC2)C(=O)CN1C1CCCCC1 (stereo not drawn)	0	0	-6	-5	·	·
CCC(CC)NC(=O)c1ccc(Cl)cc1[N+](=O)[O-]	-1	0	5	74*	1	9
S=c1oc(Cc2ccccc2)nn1CN1CCN(c2ccccn2)CC1	0	0	9	0	·	·
Cc1ccc(NCc2ccncc2)c(Br)c1	0	0	-2	69*	-7	-5
O=C(Nc1ccc(F)c(C(F)(F)F)c1)c1cnc2ccccn2c1=O	0	0	-2	2	·	·
SMILES	GPR151 ag	FBW7 act	TEAD-YAP block	MITF primary	MITF confirm	AS interf ctr
O=C1/C(=C/c2cccnc2)CCCC/C1=C\c1cccnc1	-4	1	-2	13	·	·
COC(=O)C(C)CN1CCN(Cc2ccccc2)CC1 (stereo not drawn)	0	0	-4	78*	24	-3
Cc1cc(OCCCN2CCN(C)CC2)ccc1C(C)C	2	0	2	56*	-3	4
C=CCc1cccc(OC)c1OCCCN1CCN(C)CC1	-1	0	6	78*	-9	1
Cc1nnc(N/N=C/c2ccc(Br)cc2)[nH]c1=O	1	1	6	9	·	·
CCN1CCN(CCCCOc2ccc(C#N)cc2)CC1	-1	0	5	66*	4	13
CCCc1nc2ccccc2c(NC(=O)CN2CCCC2)c1CC	1	0	-14	81*	19	-10
CCN1CCN(CCOc2ccc(Br)cc2C)CC1	-1	0	-4	57*	17	9
